Only some compounds are listed: those with a hit (about 1.8% of all), similar ones and a draw of the others.
ERp5 inh: inhibitors of ERp5-driven insulin aggregation, primary screen, biochemical, turbidity, absorbance 650 nm, single point; Protein disulfide-isomerase A6 (Homo sapiens), Q15084; 350,000 tested, 0.05% active; inhibition, % at 9.99 µM; 90 min;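 active means mean replicate inhibition above about 25%, with every replicate also reaching it, limit read from the data, passing the limit was not always enough; inconclusive means only one of those two criteria met; inactive means neither criterion met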
Target sequence (Q15084 whole entry, looked up): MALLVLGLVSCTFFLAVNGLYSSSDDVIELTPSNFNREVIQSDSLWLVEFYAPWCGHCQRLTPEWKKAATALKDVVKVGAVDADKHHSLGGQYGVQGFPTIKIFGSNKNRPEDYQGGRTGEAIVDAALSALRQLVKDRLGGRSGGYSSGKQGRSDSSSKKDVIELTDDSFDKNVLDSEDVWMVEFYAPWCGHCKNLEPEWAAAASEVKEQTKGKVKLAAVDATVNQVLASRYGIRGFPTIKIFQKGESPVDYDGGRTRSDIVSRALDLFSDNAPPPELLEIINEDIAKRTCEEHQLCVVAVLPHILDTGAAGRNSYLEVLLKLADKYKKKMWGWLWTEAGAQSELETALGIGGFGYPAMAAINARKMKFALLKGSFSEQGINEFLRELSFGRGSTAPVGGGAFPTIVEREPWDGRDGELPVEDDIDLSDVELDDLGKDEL
AF4-AF9 inh: inhibitors of AF4 peptide binding to AF9, primary screen, biochemical, AlphaScreen, biotin-AF4 peptide, FLAG-AF9, single point. Protein AF-9 (Homo sapiens), P42568. inhibition, % at 10 µM. 350,000 tested, 0.47% active. AID 651704, 2012;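 active means every replicate reaching a set inhibition limit, whatever the replicate mean, cut at about 25% in these data; inconclusive means mean inhibition reaches that limit but some replicates miss it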;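 further: 0% = plate neutral control median and 100% = total signal loss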
ERAP1 inh: human ERAP1 aminopeptidase inhibitors, primary screen, biochemical, single point, plate reader; Endoplasmic reticulum aminopeptidase 1 (Homo sapiens), Q9NZ08; recombinant ERAP1, Leu-AMC fluorescence, 60 min; inhibition, % at 10.7 µM; 340,000 tested, 0.15% active;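 active means mean replicate inhibition of at least 30%, or all replicates individually reaching that 30% level; inactive means mean below 30% and not every replicate reaching it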;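 further: 0% = neutral control wells and 100% = L-leucinethiol positive control wells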
DENV2 CPE rescue: inhibitors of DENV2 cytopathic effect, primary screen, cell-based, plate reader, single concentration. CPE inhibition, % at 9.99 µM. AID 651640, 2012. 350,000 tested, 1.7% active. DENV2-infected cells, cytopathic effect rescue; in the data active means CPE inhibition above about 20%, passing the limit was not always enough; inconclusive means no clear call, values can overlap the other calls; tested in BHK-21 cells;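 further: 0% = median of neutral control wells and 100% = median of positive control wells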
PDI turbidity: inhibitors of human PDI, primary screen, biochemical, turbidity, single point, plate reader; PDI insulin aggregation turbidity, A650, 90 min; 350,000 tested, 0.052% active; inhibition, % at 10 µM;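 active means mean inhibition across replicates of 30% or more, whatever share of single replicates reach that level; inconclusive means mean inhibition below 30% while every single replicate reaches 30%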
Alpha interfer: AlphaScreen signal interference counter-screen, dose response, artefact control, biochemical, cherry-picked samples, luminescence; shares compounds with AF4-AF9 inh; AC50, µM (highest dose often 12 µM), for the others: at the top dose activity change, negative = inhibition; 530 tested, 45% active; AID 720494, 2013; cut-off not given, nearly all actives have AC50 up to about 14 µM
Numbers without * were called inactive; ! = a repeat was not active.

C[C@H]1CN([C@@H](C)CO)C(=O)c2cccc(NS(C)(=O)=O)c2O[C@@H]1CN(C)C was read as ERp5 inh -2, AF4-AF9 inh -3, ERAP1 inh 0 and DENV2 CPE rescue 3.
For COCCn1c(C(=O)N2CCCC2)cc2c1C[C@H]1CN(C(=O)c3ccccc3)[C@@](Cc3ccc(F)cc3)(C(=O)OC)[C@@H]21 the results were ERp5 inh 3, AF4-AF9 inh 6 and DENV2 CPE rescue 64*.
C[C@@H]1CN([C@@H](C)CO)C(=O)c2cccc(NC(=O)C3CCCCC3)c2O[C@H]1CN(C)Cc1ccccc1 was read as ERp5 inh -3, AF4-AF9 inh -1, ERAP1 inh 0 and DENV2 CPE rescue -8.
Screening C[C@H]1CCCCO[C@H](CN(C)S(=O)(=O)c2ccc(F)cc2)[C@@H](C)CN([C@@H](C)CO)C(=O)c2cc(NC(=O)c3ccccc3)ccc2O1 returned ERp5 inh -2, AF4-AF9 inh 0, ERAP1 inh -1 and DENV2 CPE rescue 4.
For COc1ccc2c3c(n(C)c2c1)[C@H](CO)N(C(=O)C1CC1)CC31CN(Cc2cccc(F)c2)C1 the results were ERp5 inh 0, AF4-AF9 inh 22, ERAP1 inh 3 and DENV2 CPE rescue 7.
`CN=c1scc(-c2ccccc2F)n1/N=C(\C)c1cccnc1` gave ERp5 inh 2, AF4-AF9 inh 37*, ERAP1 inh 1, DENV2 CPE rescue -1, PDI turbidity 1 and Alpha interfer -31%.
Cn1ccc2c(N3CCCCC3)cc3c(c21)C1CCC3C1 (configuration not stated) was read as ERp5 inh 8, AF4-AF9 inh 52*, ERAP1 inh -1, DENV2 CPE rescue -4 and Alpha interfer -16%.
O=C(Cc1cccnc1)N1CC(=O)N2[C@H](C1)[C@@H](c1ccc(/C=C/c3ccccc3)cc1)[C@@H]2CO was read as ERp5 inh 0, AF4-AF9 inh 7, ERAP1 inh 0 and DENV2 CPE rescue -14.
COC(=O)c1c(-c2ccc(N(C)C)cc2)sc2ccc(OC)cc12 was read as ERp5 inh -1, AF4-AF9 inh -9, ERAP1 inh 16 and PDI turbidity -2.
COc1ccc(S(=O)(=O)Nc2ccc3c(c2)C(=O)N([C@H](C)CO)C[C@@H](C)[C@H](CN(C)S(=O)(=O)c2ccccc2)O3)cc1 was read as ERp5 inh 10, AF4-AF9 inh 0, ERAP1 inh -1 and DENV2 CPE rescue -2.
For COCCN=c1scc(-c2ccco2)n1/N=C/c1ccc(O)c(O)c1O the results were ERp5 inh 6, AF4-AF9 inh 33*, ERAP1 inh 3, DENV2 CPE rescue -1, PDI turbidity -11 and Alpha interfer -6%.
For C[C@H]1CN([C@@H](C)CO)C(=O)Cc2cc(N(C)C)ccc2O[C@H]1CN(C)Cc1ccc2c(c1)OCO2 the results were ERp5 inh 4, AF4-AF9 inh 4, ERAP1 inh 1 and DENV2 CPE rescue 10.
Screening CC(C)C(=O)Nc1ccc2c(c1)C(=O)N(C)[C@H]1CC[C@@H](CC(=O)NCc3ccc(F)cc3)O[C@@H]1CO2 returned ERp5 inh -2, AF4-AF9 inh -1, ERAP1 inh 2 and DENV2 CPE rescue -8.
For C[C@@H]1CN([C@H](C)CO)C(=O)c2cc(NC(=O)Nc3ccc(F)cc3)ccc2O[C@@H](C)CCCCO[C@H]1CN(C)C(=O)Nc1ccc(F)cc1 the results were ERp5 inh 1, AF4-AF9 inh 1, ERAP1 inh 3 and DENV2 CPE rescue -8.
Screening CCN(CC)c1ccc(CN2CCC(C(=O)NCc3ccc(C)cc3)CC2)cc1 returned ERp5 inh -5, AF4-AF9 inh inconclusive, ERAP1 inh 0, DENV2 CPE rescue -1, PDI turbidity -2 and Alpha interfer -35%.
`Cc1ccnc(NC(c2cccnc2)c2ccc3cccnc3c2O)c1` (configuration not stated) gave ERp5 inh 4, AF4-AF9 inh 82*, ERAP1 inh 2, DENV2 CPE rescue -3, PDI turbidity 0 and Alpha interfer 1.5µM*.
O=C(N/N=C/c1c(O)ccc2ccccc12)c1ccc[n+](CCO)c1 was read as ERp5 inh 1, AF4-AF9 inh 82*, ERAP1 inh 12, DENV2 CPE rescue 12, PDI turbidity -2 and Alpha interfer 0.61µM*.
`CCC1=C(OC(=O)N(CC)CC)N2C(=O)OC(=NCCOC)[C@]2(Cc2ccccc2)[C@H]2C1=CC[C@H]1C(=O)N(C)C(=O)[C@H]12` gave ERp5 inh 0, ERAP1 inh -1, DENV2 CPE rescue 7 and PDI turbidity 3.
`CC(C)NC(=O)N(C)C[C@H]1OCCCC[C@H](C)Oc2ccc(NC(=O)NC3CCCCC3)cc2C(=O)N([C@@H](C)CO)C[C@H]1C` gave ERp5 inh 4, AF4-AF9 inh -2, ERAP1 inh -1 and DENV2 CPE rescue -3.
`C[C@@H]1CN([C@@H](C)CO)C(=O)c2cccc(NC(=O)CCCCCC(=O)Nc3ccccc3N)c2O[C@@H]1CN(C)Cc1ccc2c(c1)OCO2` gave ERp5 inh 1, AF4-AF9 inh -2, ERAP1 inh 0 and DENV2 CPE rescue 50*.
`CCOC(=O)/C(C#N)=C/c1c(N2CCN(Cc3ccc4c(c3)OCO4)CC2)nc2c(C)cccn2c1=O` gave ERp5 inh 5, AF4-AF9 inh 39*, ERAP1 inh 1, DENV2 CPE rescue 1, PDI turbidity -2 and Alpha interfer -7%.
CCCNC(=O)N1CC2(CCN(C(=O)C3CCC3)CC2)c2c([nH]c3cc(OC)ccc23)[C@@H]1CO was read as AF4-AF9 inh 44* and DENV2 CPE rescue -6.
Screening O=C(NCCN1CCOCC1)[C@@]1(CCS(=O)(=O)c2ccccc2)N=C(c2ccc(OCCCO)cc2)O[C@H]1c1ccccc1 returned ERp5 inh -4, AF4-AF9 inh 4, ERAP1 inh -2 and DENV2 CPE rescue -6.
CC[C@H](C)[C@@H]1NC(=O)c2cc([N+](=O)[O-])cc(F)c2NCCCC[C@@H](C(N)=O)NC(=O)[C@H](CCCCN)NC1=O was read as ERp5 inh 0, AF4-AF9 inh inconclusive, ERAP1 inh 21, DENV2 CPE rescue -1, PDI turbidity -3 and Alpha interfer -18%.
CNC(=S)N1N=C(c2ccc(Br)cc2)CC1c1ccc(N(C)C)cc1 (configuration not stated) was read as ERp5 inh -2, AF4-AF9 inh 27*, ERAP1 inh 1, DENV2 CPE rescue 18, PDI turbidity -8 and Alpha interfer -30%.
CC(C)n1ncc2c(C(=O)Nc3ccc(S(N)(=O)=O)cc3)cc(C3CC3)nc21 was read as ERp5 inh -1, AF4-AF9 inh inconclusive, ERAP1 inh 0, DENV2 CPE rescue -1, PDI turbidity 1 and Alpha interfer -14%.
Screening Cc1csc(Nc2ccccc2)[n+]1-c1ccccc1 returned ERp5 inh 9, AF4-AF9 inh 28*, ERAP1 inh -1, DENV2 CPE rescue 4, PDI turbidity 4 and Alpha interfer -35%.

Source: PubChem (Broad Institute)
